PubChem BioAssay (EPA / NIEHS)
Values joined by “and” are separate entries in the source; they are usually repeats but may differ in a detail not shown here. Identical values can stand only once. The source holds several records for some structures; these can differ, active in one and inactive in another. Active and inactive are the calls of the source. Rule for the calls: active = hit-call score of the fitted dose curve at least 0.9, where 1 is the maximum; inactive = score below 0.9.

How the values were obtained:
[1] = read-out: Actin alpha 1 (ACTA1), ACTA1 (gene 58); assay: BSK_MyoF_ACTA1: BioMAP Diversity Plus: MyoF Assay for Actin alpha 1 (ACTA1) Biomarker Activity (AID 2284244); details: primary human lung fibroblasts
In short: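 Lung fibroblasts, human primary, 24 h compound exposure → a-SMA ELISA. Positive-direction fit vs DMSO control.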

[2] = read-out: Interleukin 2 (IL2), IL2 (gene 3558); assay: BSK_BT_xIL2: BioMAP Diversity Plus: BT Assay for Interleukin 2 (IL2) Biomarker Activity (AID 2284245); details: primary human B cells with PBMC
In short: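 B cell + PBMC co-culture (human primary), compound added, 24 h incubation; secreted IL-2 measured multiplexed on Luminex xMAP; gain-of-signal fit vs DMSO.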

[3] = read-out: Basic fibroblast growth factor (bFGF), FGF2 (gene 2247); assay: BSK_MyoF_bFGF: BioMAP Diversity Plus: MyoF Assay for Basic fibroblast growth factor (bFGF) Biomarker Activity (AID 2284246); details: primary human lung fibroblasts
In short: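 ELISA-measured bFGF level serves as the read-out, taken 24 h after chemical dosing of human lung fibroblasts. Values represent signal gain over the DMSO negative control.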

[4] = read-out: Collagen IV, COL4A1 (gene 1282); assay: BSK_MyoF_CollagenIV: BioMAP Diversity Plus: MyoF Assay for Collagen IV Biomarker Activity (AID 2284247); details: primary human lung fibroblasts
In short: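 Steps: dose human lung fibroblasts; culture 24 h; quantify Collagen IV by ELISA; fit increase versus DMSO control. Parallel SRB total-protein staining (0.1% SRB after 10% TCA fixation, 560 nm) tracks overt cytotoxicity.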

[5] = read-out: Monokine induced gamma interferon (MIG), CXCL9 (gene 4283); assay: BSK_KF3CT_MIG: BioMAP Diversity Plus: KF3CT Assay for Monokine induced gamma interferon (MIG) Biomarker Activity (AID 2284248); details: primary human keratinocytes with fibroblasts
In short: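 ELISA read-out of MIG after 24 h chemical exposure of human skin primary co-culture (keratinocytes, foreskin fibroblasts). Gain of signal relative to DMSO negative control was analysed.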

[6] = read-out: Collagen I, COL1A1 (gene 1277); assay: BSK_hDFCGF_CollagenI: BioMAP Diversity Plus: hDFCGF Assay for Collagen I Biomarker Activity (AID 2284250); details: primary human foreskin fibroblasts
In short: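 Human skin primary fibroblasts dosed with test chemical, harvested at 24 h, Collagen I quantified by ELISA; parallel SRB staining (0.1% SRB after 10% TCA fixation, 560 nm) tracked cytotoxicity.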

[7] = read-out: Interferon-inducible T-cell alpha chemoattractant (ITAC), CXCL11 (gene 6373); assay: BSK_hDFCGF_ITAC: BioMAP Diversity Plus: hDFCGF Assay for Interferon-inducible T-cell alpha chemoattractant (ITAC) Biomarker Activity (AID 2284251); details: primary human foreskin fibroblasts
In short: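 Primary human foreskin fibroblasts (hDFCGF system) treated for 24 h; I-TAC quantified by ELISA. Gain-direction fitting versus DMSO; parallel SRB staining of total protein flagged overt cytotoxicity.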

[8] = read-out: Plasminogen activator inhibitor-1 (PAI1), SERPINE1 (gene 5054); assay: BSK_KF3CT_PAI1: BioMAP Diversity Plus: KF3CT Assay for Plasminogen activator inhibitor-1 (PAI1) Biomarker Activity (AID 2284252); details: primary human keratinocytes with fibroblasts
In short: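 ELISA read-out of PAI-1 taken 24 h after chemical treatment of a human skin primary co-culture of keratinocytes and foreskin fibroblasts. Increases over DMSO-treated wells defined activity.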

[9] = read-out: Interleukin-8 (IL8), CXCL8 (gene 3576); assay: BSK_KF3CT_IL8: BioMAP Diversity Plus: KF3CT Assay for Interleukin-8 (IL8) Biomarker Activity (AID 2284254); details: primary human keratinocytes with fibroblasts
Method: BSK_KF3CT is a cell-based, multiplexed-readout assay that uses keratinocytes and foreskin fibroblasts, a human skin primary cell co-culture, with measurements taken at 24 hours after chemical dosing in a 96-well plate.BSK_KF3CT_IL8 is an assay component measured in the BSK_KF3CT assay. It measures IL-8 antibody related to regulation of gene expression using ELISA technology.Data from the assay component BSK_KF3CT_IL8 was analyzed at the endpoint, BSK_KF3CT_IL8, in the positive analysis fitting direction relative to DMSO as the negative control and baseline of activity. Using a type of binding reporter, gain or loss-of-signal activity can be used to understand protein changes. To generalize the intended target to other relatable targets, this assay endpoint is annotated to the 'cytokine' intended target family, where the subfamily is 'interleukins'.
The levels of cell surface (or secreted, indicated by the prefix "s") biomarker endpoints were measured by ELISA. Overt cytotoxicity to cells in confluent adherent cultures (all systems other than the BT system) was assessed by measuring total protein levels using sulforhodamine B (SRB) staining in parallel cultures at the time of biomarker measurements, indicated as SRB endpoints. For proliferation assays for adherent cell types, individual cell types are cultured at sub-confluence and relative cell numbers quantified by SRB staining at time points optimized for each system (48 h: 3C and CASM3C systems; 72 h: BT and HDF3CGF systems; 96 h: SAg system). SRB was performed by staining cells with 0.1% SRB after fixation with 10% TCA and reading wells at 560 nm.Viability and proliferation of PBMC (T cells) was quantified by Alamar Blue reduction for the SAg and BT systems. For PBMC viability (referred to as PBMC Cytotoxicity within the assay endpoint names), cells were plated (75,000/well in a 96-well plate) and then chemical samples added for 1 h before addition of activators, SEB and TSST-1 (20 ng/mL final concentration each). Cells were incubated for 90 h. Then, Alamar Blue (20 uL/well) (Invitrogen, Cat DAL1100) was added for 6 h, and the plates were read with a fluorescence microplate reader at 546/580 nm (excitation/emission). For PBMC proliferation, cells were plated and activated as above but incubated for only 16 h prior to addition of Alamar Blue. Plates were read after 6 h.

[10] = read-out: Interleukin-8 (IL8), CXCL8 (gene 3576); assay: BSK_MyoF_IL8: BioMAP Diversity Plus: MyoF Assay for Interleukin-8 (IL8) Biomarker Activity (AID 2284261); details: primary human lung fibroblasts
In short: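 Lung fibroblasts (human primary) → chemical exposure → 24 h → IL-8 measured by ELISA. Signal increase scored versus DMSO control.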

Measured: AC50

COCc1c(C(C)C)nc(C(C)C)c(/C=C/[C@@H](O)C[C@@H](O)CC(=O)O)c1-c1ccc(F)cc1
inactive: [3] | [4]
active: [1] 0.0484 µM | [2] 0.58 µM

CO[Si](OC)(OC)c1ccccc1
inactive: [5] | [6] | [7] | [8] | [9]

CCCCC(CC)COC(=O)c1ccccc1O (stereo not given)
inactive: [1] | [2] | [3] | [4] | [10]

O=C(Cl)c1cc(C(=O)Cl)cc(C(=O)Cl)c1
active: [1] 35.1 µM | [2] 29.7 µM | [3] 36.9 µM | [4] 30 µM

O=C(Nc1ccccc1SSc1ccccc1NC(=O)c1ccccc1)c1ccccc1
inactive: [1] | [3] | [4] | [10]

CCOC(=O)c1ccccc1C(=C1C=C(Br)C(=O)C(Br)=C1)c1cc(Br)c(O)c(Br)c1
inactive: [9]
active: [5] 4.3 µM and 3.96 µM | [6] 3.27 µM | [7] 4.39 µM and 4.49 µM | [8] 3.18 µM and 3.06 µM

c1ccc2c(c1)ccc1ncccc12
inactive: [1] | [2] | [3] | [4] | [10]

CC(C)(c1cc(Br)c(OCCO)c(Br)c1)c1cc(Br)c(OCCO)c(Br)c1
active: [1] 10.7 µM | [2] 18.7 µM | [3] 9.52 µM | [4] 9.43 µM | [10] 10.6 µM

CCOc1nc(F)cc2nc(S(=O)(=O)Nc3c(Cl)cccc3C(=O)OC)nn12
inactive: [1] | [2] | [3] | [4] | [10]

O=c1c2ccccc2oc2ccccc12
inactive: [1] | [2] | [3] | [4] | [10]

CCCCCCCCc1ccc(Nc2ccc(CCCCCCCC)cc2)cc1
inactive: [1] | [2] | [3] | [4] | [10]

C#CC1(O)CC[C@H]2[C@@H]3CCC4=CCCC[C@@H]4[C@H]3CC[C@@]21C (stereo not given in full)
inactive: [4]
active: [1] 32.2 µM | [2] 31.6 µM | [3] 33 µM | [10] 30.4 µM

C=CCOCC(O)CCl (stereo not given)
inactive: [1] | [2] | [3] | [4] | [10]

C=C[Si](OC(C)=O)(OC(C)=O)OC(C)=O
inactive: [5] | [6] | [7] | [8] | [9]

C=CC(=O)OCC(Br)CBr (stereo not given)
inactive: [10]
active: [1] 20 µM | [2] 24.5 µM | [3] 37.5 µM | [4] 3.97 µM

COc1ccc2nc(N)sc2c1
inactive: [1] | [2] | [3] | [4] | [10]

O=Nc1ccc(O)cc1
inactive: [1] | [2] | [3] | [4] | [10]

O=C(c1ccc(O)cc1)c1ccc(O)cc1O
inactive: [5] | [6] | [7] | [8] | [9]

CCO[Si](C)(OCC)OCC
inactive: [5] | [6] | [7] | [8] | [9]

CCCCC(CC)COCC1CO1 (stereo not given)
inactive: [5] | [6] | [7] | [8] | [9]

CC(C)C(=O)C(C)C
inactive: [1] | [2] | [3] | [4] | [10]

c1ccc2c(c1)ccc1cc3c(ccc4ccccc43)cc12
inactive: [1] | [2] | [3] | [4] | [10]
active: [2] 0.0436 µM

N#[N+]c1ccc2c(S(=O)(=O)[O-])cccc2c1O
inactive: [1] | [2] | [3] | [4] | [10]

CCO[Si](CCCN=C=O)(OCC)OCC
inactive: [1] | [2] | [3] | [4] | [10]

CCCCCCCCCCCCCCCC[N+](C)(C)CC
inactive: [10]
active: [1] 0.757 µM | [2] 1.26 µM | [3] 8.45 µM | [4] 3.25 µM

c1ccc(-c2ccccn2)nc1
inactive: [1] | [2] | [3] | [4] | [10]

C/C=C\C/C=C/CCCCCCCCOC(C)=O
inactive: [3] | [4] | [10]
active: [1] 31.9 µM | [2] 31.6 µM

CC1OC1C1CCC2(C)OC2C1 (stereo not given)
inactive: [1] | [2] | [3] | [4] | [10]

S=C(NC1CCCCC1)NC1CCCCC1
active: [2] 27.6 µM
inactive: [1] | [3] | [4] | [10]

C=CC=CC=CCCCCC
inactive: [1] | [2] | [3] | [4] | [10]

CCCCC/C=C\C/C=C\CCCCCCCC(=O)OC
active: [1] 29.4 µM | [2] 28.9 µM
inactive: [3] | [4] | [10]

CN1C(=O)N(C)C(O)C1O (stereo not given)
inactive: [5] | [6] | [7] | [8] | [9]

Nc1ccc(N)c(Cl)c1
active: [5] 12.3 µM | [6] 26.7 µM | [7] 23.4 µM and 22.6 µM | [8] 13.1 µM and 26.5 µM
inactive: [5] | [6] | [9]

C=CCOc1c(Br)cc(Br)cc1Br
active: [1] 24.4 µM | [3] 34 µM | [4] 5.88 µM
inactive: [2] | [10]

O=C1CCCN1CCO
inactive: [5] | [6] | [7] | [8] | [9]

CCCCNc1ccc(NCCCC)c2c1C(=O)c1ccccc1C2=O
inactive: [1] | [2] | [3] | [4] | [10]
